High-throughput results: PubChem BioAssay, National Center for Advancing Translational Sciences (NCATS)
A selection: hits, their analogues and other compounds. The true share with any hit is near 8.5%.
RGS12 GoLoco inh: qHTS Assay for Inhibitors of RGS12 GoLoco Motif Activity (Red Fluorophore); Guanine nucleotide-binding protein G(i) subunit alpha-1 (Homo sapiens), P63096; Potency, µM (series often up to 61.6 µM), for inactives: at the highest dose activity, negative = inhibition, most hits filed as inhibitors; hit rate 0.44% among 230,000; Gai1:RGS12 GoLoco peptide FP, rhodamine, 10 min; active means well fitted inhibition curve with a large enough effect, not every such curve was filed as active; inactive means no such curve, though single readings can be large or run the other way; further: potency means the concentration at half of the fitted maximal effect; nearly all actives have a fitted effect of over 30% in size
Target sequence (P63096 whole entry, looked up): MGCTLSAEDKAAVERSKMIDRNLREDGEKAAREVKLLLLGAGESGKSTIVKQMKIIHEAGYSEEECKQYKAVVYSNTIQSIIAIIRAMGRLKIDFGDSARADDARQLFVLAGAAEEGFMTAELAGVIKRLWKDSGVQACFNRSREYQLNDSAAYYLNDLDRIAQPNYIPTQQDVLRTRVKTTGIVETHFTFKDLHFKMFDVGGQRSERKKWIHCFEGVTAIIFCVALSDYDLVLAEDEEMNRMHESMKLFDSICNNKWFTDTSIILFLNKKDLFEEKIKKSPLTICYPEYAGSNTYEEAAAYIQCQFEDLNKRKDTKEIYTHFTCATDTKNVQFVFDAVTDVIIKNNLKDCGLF
KDM4E inh: qHTS Assay for Inhibitors of Human Jumonji Domain Containing 2E (JMJD2E) | Lysine-specific demethylase 4E (Homo sapiens), B2RXH2 | Potency, µM (highest dose often 57.1 µM), for the others: at the top dose activity change, negative = inhibition, actives largely listed as inhibitors | JMJD2E catalytic domain, FDH-coupled NADH fluorescence (FDH is formaldehyde dehydrogenase) | hit rate 1.6% among 230,000;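 further: potency means the concentration at half of the fitted maximal effect; 0% = wells with enzyme and -100% = buffer wells without enzyme; nearly all actives have a fitted effect of over 50% in size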
NPSR antagonist: qHTS Assay for Antagonists of the Neuropeptide S Receptor: cAMP Signal Transduction; CHO-NPSR cells, cAMP TR-FRET, antagonist mode; Potency, µM (highest dose often 38.3 µM), for inactives: top-dose activity change, negative = inhibition, most hits filed as inhibitors; AID 1461, 2008; hit rate 1% among 220,000; active means well fitted curve in the direction sought with a large enough effect; inconclusive means small, poorly fitted or top-dose-only effect, or another doubt; inactive means no such curve, though single readings can be large; an effect the other way counts as inactive or inconclusive; further: potency means the concentration at half of the fitted maximal effect; nearly all actives have a fitted effect of over 50% in size
Target sequence (Q6W5P4 whole entry, looked up): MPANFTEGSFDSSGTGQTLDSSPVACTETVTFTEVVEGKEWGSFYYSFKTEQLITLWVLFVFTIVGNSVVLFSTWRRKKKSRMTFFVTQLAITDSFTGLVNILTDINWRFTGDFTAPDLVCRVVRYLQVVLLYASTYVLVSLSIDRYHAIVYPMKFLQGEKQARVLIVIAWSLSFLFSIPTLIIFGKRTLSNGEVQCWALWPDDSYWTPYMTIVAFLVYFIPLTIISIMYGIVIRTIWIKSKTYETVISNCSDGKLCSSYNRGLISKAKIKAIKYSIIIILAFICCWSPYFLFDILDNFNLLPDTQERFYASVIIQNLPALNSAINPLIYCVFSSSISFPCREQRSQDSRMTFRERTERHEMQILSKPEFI
ALDH1A1 inh: qHTS Assay for Inhibitors of Aldehyde Dehydrogenase 1 (ALDH1A1). hit rate 7.3% among 220,000. Aldehyde dehydrogenase 1A1 (Homo sapiens), P00352. Potency, µM (highest dose often 75.3 µM), without a hit: top-dose activity, negative = inhibition, hits mostly inhibitors. AID 1030, 2008. Purified ALDH1A1, NADH fluorescence, propionaldehyde substrate;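 further: potency means the concentration at half of the fitted maximal effect; plate controls were no enzyme wells and a reference inhibitor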
FBPA coupling cs: qHTS Assay for Inhibitors of Fructose-1,6-bisphosphate Aldolase from Giardia Lamblia: Coupling assay counterscreen | coupling enzyme system counterscreen, AmpLite Red fluorescence | activity change, negative = inhibition, % at 58.2 µM, hits read low | hit rate 0.67% among 290,000 | AID 2472, 2010; in the data active means activity change below about -30%
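Counterscreen of the coupled detection system alone, without aldolase: glyceraldehyde-3-phosphate coupling enzymes plus AmpLite Red readout. Compounds at 57.5 uM final, 10 min RT preincubation, 20 min RT reaction, fluorescence 525/598 nm.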
Sfp inh: qHTS Assay for Inhibitors of Bacillus subtilis Sfp phosphopantetheinyl transferase (PPTase); Potency, µM, for inactives: largest response in the series, negative = inhibition, hits mostly inhibitors; 4'-phosphopantetheinyl transferase ffp (Bacillus subtilis), Q9F4F7; AID 1490, 2009; hit rate 3.5% among 310,000; Biochemical Sfp PPTase activity, qHTS; active means well fitted curve in the direction sought with a large enough effect; inconclusive means small, poorly fitted or top-dose-only effect, or another doubt; inactive means no such curve, though single readings can be large; an effect the other way counts as inactive or inconclusive;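 further: the enzyme is Sfp with the accession as filed and its product quenches rhodamine fluorescence; potency means the concentration at half of the fitted maximal effect; 0% = enzyme reaction without inhibitor and -100% = no enzyme wells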
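Fluorescence-quenching assay with 15 nM Sfp, 5 uM rhodamine-CoA and 12.5 uM BHQ-2-labelled ybbR peptide in pH 7.6 Hepes/MgCl2 buffer. Enzyme was pre-incubated with compound for 15 min at room temperature. Rate was taken from the 30-min fluorescence change (525/598 nm).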
Starred values were filed as active, the others as inactive; ? = inconclusive; . = not tested or not shown; ! = repeats disagree; [ ] = another dose, or the depositor's remark. Unless noted, the call rests on the fitted dose curve; in most records, active means well fitted inhibition curve with a large enough effect (not every such curve was filed as active); inconclusive means small, poorly fitted or top-dose-only effect, or another doubt; inactive means no such curve, though single readings can be large or run the other way. Unless noted, on the % scale 0 is the no-effect control and ±100 the full control effect.

SMILES | RGS12 GoLoco inh | KDM4E inh | NPSR antagonist | ALDH1A1 inh | FBPA coupling cs | Sfp inh
S=c1[nH]nc(CSc2nc3ccccc3s2)n1C1CCCCC1 | 2.6% | 7.3% | -26.5%[46.1 µM] | 3.16µM* | 1.2 | -15.9%
NC(=O)N=Nc1c2[nH]c3ccccc3nc-2c2ccccc12 | -2.2% | 12.3% | -21.3% | . | 4.4 | 15.7%
COC(=O)C1=C2SC(C)C(=O)N2C(N)=C(C#N)C1c1cc(OC)c(OC)c(OC)c1 (configuration not stated) | 1.6% | -28.3% | -8.4%[46.1 µM] | 1.3% | 0.4 | 35.5µM*
O=c1cc(-c2ccccc2)n(S(=O)(=O)c2ccccc2)o1 | -10.3% | -13.9% | -1.4%[46.1 µM] | 25.1µM* | 5.7 | ?
CN(C)S(=O)(=O)c1ccc(C(=O)NCc2ccco2)cc1 | 2.6% | -1.3% | -12.1% | ? | 0.0 | -9.1%
CCN1C(=O)c2cccc3c(NC(=O)c4ccc(S(=O)(=O)N5CCOCC5)cc4)ccc1c23 | -0.4% | 3.2% | -29.1%[46.1 µM] | 2µM* | 2.3 | 6.0%
COc1ccc(-c2[nH]ncc2CN2CCCC2c2nonc2C)c(F)c1 (configuration not stated) | 4.0% | 12.8% | 5.9% | ? | -0.7 | 21.6%
Cc1[nH]n(-c2ccccc2)c(=S)c1C=NCCCN=Cc1c(C)[nH]n(-c2ccccc2)c1=S | -37.4% | 8.8% | -23.2% | 3.98µM* | -6.5 | -96.2%
O=C(NCCCCc1ccccc1)C12CN(Cc3ccccc3)CC1C(c1cccc([N+](=O)[O-])c1)=NO2 (configuration not stated) | -2.0% | -7.1% | -27.2%[46.1 µM] | ? | 1.7 | 8.4%
O=c1c2cn[nH]c2[nH]c(=S)n1-c1ccccc1Cl | -4.3% | ? | 10.9% | ? | -0.7 | 56.2µM*
CC(=O)c1ccc(-c2ccc(C3C4C=CCCC4(C)C(=O)N3Cc3ccccc3)c(F)c2)cc1 (configuration not stated) | . | . | . | . | -4.6 | ?
COc1ccc(S(=O)(=O)NC(CC(=O)NCc2ccco2)c2ccco2)cc1 (configuration not stated) | 0.5% | 3.8% | -4.1%[46.1 µM] | ? | 7.2 | 18.5%
CCc1cccc(NC(=O)C2CCCN2C(=O)Nc2ccc(C)cc2)c1 (configuration not stated) | . | . | . | . | -1.3 | 11.4%
COc1ccc(S(=O)(=O)c2c(N)n(Cc3ccco3)c3nc4ccccc4nc23)cc1 | 44.2% | ? | -24.1%[46.1 µM] | ? | -3.4 | 56.2µM*
O=c1oc2ccccc2c(NCc2ccccc2F)c1[N+](=O)[O-] | 9.1% | -0.3% | 7.6% | 1.12µM* | 2.4 | 7.6%
Cc1nn(-c2ccc(F)cc2)c(Cl)c1/C=C1\C(=O)Nc2ccccc21 | 5.8% | -0.7% | -43.5% | 9.2% | -0.6 | -11.5%
C=CCN1C(=O)/C(=C/c2ccc(OC(C)=O)c(OCC)c2[N+](=O)[O-])SC1=S | 46.2% | -2.6% | -41.7% | -2.8% | -17.7 | 15.8µM*
CCc1nc(NCCN2CCOCC2)c2oc3ccccc3c2n1 | 0.9% | -1.2% | 8.8%[46.1 µM] | 0.891µM* | -3.9 | -12.2%
COc1ccc(-c2cc(-c3ccc(OC)cc3)nc(-c3ccc4c(c3)NC(=O)CO4)c2)cc1 | 8.1% | ? | 0.6%[46.1 µM] | ? | 0.1 | ?
COCCn1c(=O)cnc2cnc(Oc3ccccc3)nc21 | 5.5% | . | . | ? | -2.4 | 41.1%
CCOC(=O)C1CCN(Cc2ccc(O)c3ncccc23)CC1 | 0.3% | 8.91µM* | 2.51µM* | ? | -8.0 | 11.3%
O=[N+]([O-])c1ccc(NCCc2ccccc2)c(Br)c1 | . | . | . | . | 0.3 | -12.8%
CC1(C)CC(=O)C(C=NCCCO)=C(O)C1 | -2.0% | 2.2% | -6.1%[46.1 µM] | -5.2% | -0.4 | 9.8%
CC1=CC(C)(C)Nc2ccccc21 | -4.7% | ? | -18.1%[46.1 µM] | ? | -20.2 | 79.4µM*
NC(=O)c1ccc2c(=O)n3c(-c4cccs4)csc3nc2c1 | -0.7% | ? | -1.2% | . | 0.8 | 8.0%
SMILES | RGS12 GoLoco inh | KDM4E inh | NPSR antagonist | ALDH1A1 inh | FBPA coupling cs | Sfp inh
Cc1ccc(C(=O)N/C(=C/c2cn(-c3ccccc3)nc2-c2ccccc2)C(=O)O)cc1 | 0.1% | 6.2% | 7.7% | 11.2µM* | 7.1 | 3.8%
Nc1ncc(Br)cc1N=Cc1ccccc1 | -7.7% | -3.2% | 7.4% | 5.1% | -47.8* | 79.4µM*
ICCc1ccccc1 | 3.16µM* | . | . | 3.55µM* | . | .
CCCCNc1oc(-c2ccc(OC)cc2)nc1S(=O)(=O)c1ccccc1 | -7.0% | -20.3% | -5.7%[46.1 µM] | 22.4µM* | 2.4 | 50.1µM*
COc1cc(C(=O)NC(=S)Nc2ccc3c(c2)C(=O)N(C)C3=O)cc(OC)c1OC | -0.9% | 0.8% | 7.6% | 1µM* | 2.3 | -5.3%
COC(=O)C1CN(C(=O)C(C)Oc2ccc(C)c(C)c2)c2ccccc2O1 (configuration not stated) | . | . | . | . | -3.7 | 5.3%
CCCCOc1cccc(C(=O)NC(=S)Nc2cccc(NC(=O)c3ccccc3Cl)c2)c1 | 9.7% | 8.5% | -15.1% | 2µM* | -1.0 | -2.6%
O=C(NCc1ccccn1)c1ccc2c(=O)n(CCc3ccccc3)c(=O)[nH]c2c1 | 36.2% | ? | -9.9% | ? | 2.7 | 7.8%
CCNc1ncc2ncc(=O)n(Cc3ccc(F)cc3)c2n1 | 6.0% | . | . | ? | 3.8 | 12.6%
CCCOc1ccc(N2C(=O)CC(N(CCc3ccc(OC)c(OC)c3)C(=S)Nc3ccccc3)C2=O)cc1 (configuration not stated) | 2.1% | -3.1% | -18.5% | 25.1µM* | -4.7 | ?
COCCn1c(SCC(=O)c2ccc(F)cc2)nnc1C(C)C | -15.1% | ? | -0.6%[46.1 µM] | 12.6µM* | 4.6 | 56.2µM*
Cc1sc2nc(SCc3ccccc3)n(Cc3ccco3)c(=O)c2c1C | 20.7% | -6.1% | -16.3%[46.1 µM] | 1.1% | 6.3 | -5.1%
O=C1C2CC=CCC2C(=O)N1CC1CCCO1 (configuration not stated) | -1.8% | 14.3% | -2.7%[46.1 µM] | -8.8% | 4.4 | 21.8%
